# Reference: PubChem BioAssay (NCI)
# This is part of a sample that, as a whole, favours compounds with a hit. Of some 83,000 tested, about 20% had one in any assay.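 The endpoint reported here, percent growth, reads 100 for growth as untreated, 0 for no net growth and -100 for all cells dead.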 Activity calls are given as the source filed them. Rule for the calls: active = growth percent below 10; inactive = the rest.
# System: NCI-H460 lung
# Experiment: NCI-60 one-dose screen, 48 h (100 = growth as untreated, 0 = no growth, -100 = all killed)
# Details: 10 µM unless noted
row,Compound,growth
1,CCCCCc1ccc(S(=O)(=O)Nc2cc(-c3csc(NC(=O)CN4CCN(CCO)CC4)n3)ccc2OC)cc1,-14% (active)
2,N/C(=N\C(N)=N\c1nc2ccccc2s1)c1ccc(C(F)(F)F)cc1,22.6% (inactive)
3,CCn1c(SCC(=O)Nc2cccc(C(=O)/C=C/c3ccc(Br)cc3)c2)nc2ccccc2c1=O,98.9% (inactive)
4,O=S(=O)(NCCCNc1nccc(-c2[nH]c(-c3ccccc3)nc2-c2ccc(Cl)c(O)c2)n1)c1ccc(Br)cc1,22.3% (inactive)
5,CS(=O)(=O)Nc1cc(-c2ccc3ncc(C#N)c(N[C@H](CO)c4ccccc4)c3c2)cnc1Cl,74.3% (inactive)
6,Cn1ccnc1C(=O)/C=C/c1ccc(CNC(=O)c2ccc(Cl)cc2)cc1,-18.9% (active)
7,O=C(Cn1cc(-c2ccccc2)nn1)Nc1nc(-c2ccc(Cl)cc2)cs1,109% (inactive)
8,Nc1cc(F)ccc1NC(=O)c1ccc(NC(=O)C/C=C/c2cccnc2)cc1,56.8% (inactive)
9,CCOC(=O)C1=NNC(c2ccc(Cl)cc2)C1C(=O)N1C(=S)NC(=O)C1CC(C)C (stereo not drawn),105% (inactive)
10,COc1ccc(S(=O)(=O)NCCCNc2nccc(-c3[nH]c(-c4ccccc4)nc3-c3ccc(Cl)c(O)c3)n2)cc1,85.6% (inactive)
11,N=c1c2cc(-c3ccccc3)oc2ncn1/N=C/c1ccc(Br)cc1,15.8% (inactive)
12,CS(=O)(=O)Nc1cc(-c2ccc3ncc(C#N)c(Nc4cccc(Cl)c4F)c3c2)cnc1Cl,6.34% (active)
13,C=CCn1c(SCC(=O)Nc2ccc(C(=O)/C=C/c3ccc(Cl)cc3)cc2)nnc1-c1c[nH]c2ccccc12,95.1% (inactive)
